The supplement of paper PMC6555819

Tests used:
Assay in all cases: PBM binding z-score (relative to random genomic background probes); higher = stronger binding; sequences stand for … in GC…GCGATTGACAGCGTAGAATGAAGG
[1] = tested on: FXR:RXRa (NR concentration 270 nM, RXRa partner concentration 90 nM)
In short: (§1)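 Binding z-scores were set against random background probes. The data came from custom Agilent 4×180K protein-binding microarrays carrying double-stranded probes with 34-nt variable regions, incubated 1 h with ligand-free nuclear receptor dimers. Partner-specific antibodies detected binding, and scanned fluorescence was regression-normalized.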

[2] = tested on: LXRa:RXRa (NR concentration 270 nM, RXRa partner concentration 90 nM)
In short: as §1

[3] = tested on: LXRa homodimer (NR concentration 270 nM)
In short: as §1

[4] = tested on: LXRb:RXRa (NR concentration 270 nM, RXRa partner concentration 90 nM)
In short: as §1

[5] = tested on: LXRb homodimer (NR concentration 270 nM)
In short: as §1

[6] = tested on: PPARa:RXRa (NR concentration 270 nM, RXRa partner concentration 90 nM)
In short: as §1

[7] = tested on: PPARg:RXRa (NR concentration 180 nM, RXRa partner concentration 90 nM)
In short: as §1

[8] = tested on: PPARg:RXRa 270nM:90nM, anti-RXR (NR concentration 270 nM, RXRa partner concentration 90 nM)
In short: as §1

[9] = tested on: PPARg:RXRa 30nM:10nM, anti-RXR (NR concentration 30 nM, RXRa partner concentration 10 nM)
In short: as §1

[10] = tested on: PPARg:RXRa 90nM:30nM, anti-RXR (NR concentration 90 nM, RXRa partner concentration 30 nM)
In short: as §1

Sequence | PBM binding z-score [1] | PBM binding z-score [2] | PBM binding z-score [3] | PBM binding z-score [4] | PBM binding z-score [5] | PBM binding z-score [6] | PBM binding z-score [7] | PBM binding z-score [8] | PBM binding z-score [9] | PBM binding z-score [10]
CGAACTAGGTCATCAAGGACAGTGAATACATTGA | 3.45 | 2.23 | 0.477 | 1.76 | -0.245 | 4.53 | 7.15 | 6.3 | 3.43 | 5.6
TCTCGGAGGACACGAAGGTCAGTGCTTTCCAGAG | 1.02 | 1.19 | -0.141 | 0.731 | -0.921 | 1.59 | 0.156 | 1.49 | 2.2 | 1.94
GCTTGTAGATCCAGGTTAAGAAAGACTAAGCTAA | -0.143 | -0.0321 | -0.394 | -0.191 | -0.462 | 0.491 | -0.204 | 0.0602 | -0.441 | -0.11
GGAACGAGGGCAAGTTGATAGCGGAGTTTGATGG | 0.772 | 0.00493 | -0.352 | 0.246 | -0.525 | 1.7 | 0.963 | 1.16 | 0.00794 | 0.229
GTTTGTAGATCAAGGTTAAGAAAGACTAAGCTAA | 0.943 | 1.64 | 0.556 | 0.954 | 0.547 | 1.84 | 1.93 | 2.88 | 1.48 | 2.65
CAAACTAGGTCAAGAGGTAAAAGTCCGCTTCCCG | 4.11 | 3.15 | 0.451 | 2.2 | 0.356 | 5.2 | 8.8 | 7.58 | 5.87 | 7.82
CGAACAAGGTCAGAACAGGACAGTGAAGGATGAT | 4.33 | 3.42 | 0.289 | 2.42 | 0.289 | 3.91 | 3.09 | 3.2 | 1.12 | 1.95
CCTACTGGGCCATTCAGAGGCCATTGATCATATG | -0.101 | -0.261 | -0.0422 | -0.326 | -0.546 | 0.543 | 0.541 | 0.6 | -0.265 | 0.287
ATCTCTAGGTAACCAAGTTCAATGAATGCCGAAC | 0.814 | 1.63 | 1.7 | 1.34 | 1.25 | 1.76 | 1.26 | 1.15 | 0.497 | 0.824
CAATCTAGGTCACCGGAAGGTCAAAGTCCGCATG | 6.51 | 6.15 | 6.06 | 5.42 | 1.92 | 6.32 | 10 | 7.96 | 6.12 | 8.12
ATGTCTAGGTAAGACTCAGTTCAGTGAAGAACGC | -0.0311 | 0.274 | 0.049 | -0.259 | -0.00137 | -0.0837 | 0.0566 | 0.15 | -0.029 | -0.0514
CCAAGTTGGTCAGGAGGTCACACACCGGATATGA | 3.68 | 3.62 | 1.69 | 3.38 | 0.316 | 4.43 | 3.8 | 4.03 | 1.85 | 2.97
ATCCCAAGGTGATCGTGAGGTCGTTGATACTAAC | 1.33 | 1.13 | 0.822 | 1.02 | -0.338 | 1.16 | 0.11 | 0.0594 | -0.299 | -0.346
ATATGTAGGTTAGCTGGGGTCAATCAGACTAGGC | 4.21 | 5.44 | 1.4 | 4.65 | 1.47 | 5.14 | 5.84 | 5.34 | 2.61 | 4.68
TCTAGTTGGTCAAAGGTCACACATTCGAAATGCG | 6.04 | 5.54 | 3.96 | 5.35 | 1.75 | 6.86 | 11.5 | 9.09 | 10.8 | 10.5
ACTCGGAGGACAAAGGTCATAGCTACGCCAGTGA | 6.1 | 5.52 | 4.19 | 4.73 | 0.856 | 6.18 | 8.47 | 7.15 | 6.46 | 8.09
CGACCAAGGTCAGCAGGTCAGTGAAAGCGACGTG | 5.71 | 3.43 | -0.15 | 2.77 | -0.923 | 4.85 | 4.53 | 4.43 | 1.12 | 3.02
CGTCAAAGTTCAAGGTAAGGTAACAGAAAGCAGC | 6.16 | 5.4 | 2.37 | 3.29 | 0.542 | 4.69 | 4.19 | 4.91 | 1.78 | 3.67
CCTAATGGGCCACGAAAGGTCATTGATTCAGTGA | 3.91 | 5.44 | 4.82 | 4.5 | 0.556 | 4.42 | 3.05 | 4.1 | 1.8 | 3.4
ATATGTAGGTTATCGGGTCACTCAGTTTGCGCAT | 2.62 | 2.95 | 1.49 | 2.89 | 1.3 | 5.02 | 7.63 | 6 | 3.64 | 5.8
TAGCCTAGGTCATTCAGGGGCCAGTAGAGAAAGC | 4.49 | 3.73 | 0.592 | 3.1 | 1.16 | 3.64 | 1.7 | 2.31 | 0.562 | 1.53
AGAATGAGGTTATTAAGCTCAGGGAATTGCGGTC | 1.57 | 1.14 | -0.316 | 0.747 | -0.299 | 2.6 | 0.995 | 1.26 | -0.0679 | 0.636
TCTTGTAGATCAATAGAGGTTAAGAAGGTGCGCT | 0.831 | 2.82 | 0.464 | 1.44 | -0.193 | 2 | 0.18 | 1.52 | 2.75 | 1.95
